# Source: PubChem
# D3 antag = qHTS of D3 Dopamine Receptor Antagonist: qHTS. D3R cells, DiscoveRx beta-arrestin luminescence, antagonist mode; hits give low values. 360,000 tested, 2.5% active. max response, negative = inhibition, %. D(3) dopamine receptor (Homo sapiens), P35462; in the data active = max response below about -50%; note: % is set by controls: 0 for no effect and ±100 for the full control effect
# Target sequence (P35462 whole entry, looked up): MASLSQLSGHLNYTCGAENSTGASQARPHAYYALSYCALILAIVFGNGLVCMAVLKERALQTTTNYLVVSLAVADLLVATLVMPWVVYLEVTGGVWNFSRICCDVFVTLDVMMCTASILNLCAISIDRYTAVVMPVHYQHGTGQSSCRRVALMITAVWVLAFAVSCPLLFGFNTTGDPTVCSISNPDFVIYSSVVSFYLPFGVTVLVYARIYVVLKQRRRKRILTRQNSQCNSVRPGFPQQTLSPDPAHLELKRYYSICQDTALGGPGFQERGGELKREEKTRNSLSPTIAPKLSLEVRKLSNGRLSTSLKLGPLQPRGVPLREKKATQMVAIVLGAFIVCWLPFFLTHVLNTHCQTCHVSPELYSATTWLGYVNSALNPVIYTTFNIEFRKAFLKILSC
#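 Cells expressing the human receptor were seeded at 1500 cells/well, incubated overnight at 37 degrees C in 5% CO2, then exposed to library compounds with dopamine controls for 90 minutes at 37 degrees C before luminescent detection.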
# DRD3 agonist = qHTS of D3 Dopamine Receptor Agonist: qHTS; D3R DiscoveRx beta-arrestin cells, luminescence, 90 min; AID 652048, 2013; 410,000 tested, 0.58% active; max activation, %; in the data active = max activation above about 30%; note: 0% is about no effect
#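 Agonist-mode cell screen: cells plated at 1500/well and incubated overnight at 37 °C, then exposed to library compounds for 90 min at 37 °C. Detection reagent was added for 30–60 min at room temperature, and luminescence was read.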
# D1 antagonist = Antagonist of Human D 1 Dopamine Receptor: qHTS; D(1A) dopamine receptor (Homo sapiens), P21728; HEK293 TREx D1 cells, calcium flux, dopamine EC80; hits give low values; activity change, negative = inhibition, % at 10 µM; 360,000 tested, 3.2% active; AID 504652, 2011; in the data active = activity change below about -30%; note: % is set by controls: 0 for no effect and ±100 for the full control effect
#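 HEK293 T-REx cells expressing inducible, force-coupled D1 receptor; no-wash Ca dye, 30–90 min RT. Cmpd → 180 s read at 1 Hz → EC80 DA → 180 s read.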
# D1 agonist = Allosteric Agonists of the Human D1 Dopamine Receptor: qHTS | activation, % at 2 µM | HEK293 T-REx D1 cells, calcium flux, agonist mode | D(1A) dopamine receptor (Homo sapiens), P21728 | 360,000 tested, 1% active; in the data active = activation above about 30%; note: 0% is about no effect
#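 Inducible HEK293 T-REx D1 cells, force-coupled to calcium signalling, were plated at 4000 cells/well with tetracycline and held overnight at 30 C. After no-wash calcium dye loading, compound-evoked calcium rise over 180 s flagged agonists.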
# D1 potentiator = Potentiators of Human D1 Dopamine Receptor: qHTS; HEK293 TREx D1 cells, calcium flux, dopamine EC20 potentiation; potentiation, % at 10 µM; 360,000 tested, 0.036% active; AID 504651, 2011; in the data active = potentiation above about 30%; note: 0% is about no effect
# An asterisk follows results filed as active; ? = inconclusive; / = not tested or not shown. Most compounds without a hit are left out; they make up all but 6% or so of the library.
SMILES,D3 antag,DRD3 agonist,D1 antagonist,D1 agonist,D1 potentiator
CCCCCCSc1cc(-c2nc3cc(C)ccn3c2NC2CCCCC2)ccc1OC,0,12,17,0,6
O=C(CN1CCCCCCC1)N/N=C/c1ccc(F)cc1F,-29,-11,-32*,5,2
O=C(Nc1ccccc1)Nc1cc([N+](=O)[O-])ccc1F,14,-8,-19,20,-8
COc1ccc(NC(=O)c2oc3ccc(S(=O)(=O)N(C)C4CCCCC4)cc3c2C)cc1Cl,/,7,-30*,-2,0
COc1ccc2nc(SCC(=O)NC3CCCCC3C)[nH]c2c1 (centres undefined),0,-3,-40*,0,-15
Cc1ccc(NC(=O)C2CCCN(S(=O)(=O)c3ccc4c(c3)CCCC(=O)N4)C2)cc1Cl (centres undefined),/,6,-17,2,-2
CC(C)CCn1c(=O)c2cccnc2n(CC(=O)Nc2ccccc2F)c1=O,/,-22,9,1,-2
CCN(CC)S(=O)(=O)c1ccc(N2CCN(c3ccccc3O)CC2)nc1,6,7,-6,7,-2
CC(=O)Nc1cccc(NC(=O)C2(c3cccs3)CCOCC2)c1,/,1,/,-2,0
CC(C)C[C@@H](CNCC(=O)[C@H](CC(C)C)NC(=O)c1[nH]cnc1C(=O)N[C@@H](C)CN)NC(=O)c1nc[nH]c1C(=O)N[C@@H](Cc1ccccc1)C(=O)O,0,-15,/,/,/
CCN(CC)S(=O)(=O)c1cc([N+](=O)[O-])ccc1NNC(=O)Nc1ccc(Cl)c(Cl)c1,-84*,-7,-27,9,-12
Cc1c(NS(=O)(=O)c2cccc3nsnc23)c(=O)n(-c2ccccc2)n1C,-7,-8,-90*,1,-3
OCCN1CCN(CCCN2c3ccccc3Sc3ccc(C(F)(F)F)cc32)CC1,-96*,-86,-106*,38*,/
O=C(CSc1nnc(Cc2ccccc2)o1)N1CCCc2ccccc21,-15,-9,4,0,-5
CCN1CCN(c2sc(S(C)(=O)=O)nc2S(=O)(=O)c2ccc(C)cc2)CC1,-20,-6,4,0,-2
NS(=O)(=O)c1ccc(-c2ccc(/C=N/Nc3ccc(C(=O)O)cc3)o2)cc1,13,-5,2,3,-4
COc1ccc(N/N=C(/N=Nc2nc(C)cc(=O)[nH]2)c2ccccc2)cc1,-57*,-6,-3,0,-2
Cc1nn(C)c2c1c(-c1ccccc1)cc(=O)n2Cc1ccccc1C#N,/,2,2,20,-4
COc1ccc2cc(CNc3ccccc3)c(=O)n(CC(=O)Nc3ccc(C)cc3C)c2c1,/,5,-3,2,0
COC(=O)c1cc2oc3ccccc3c2n1Cc1nc(-c2ccccc2Cl)oc1C,/,-20,25,0,-2
CCNC(=S)Nc1ccc(NC(=O)c2ccccc2O)cc1,?,-31,29,1,0
CCOc1ccc(-c2nnc(SCC(=O)Nc3cccc(C#N)c3)o2)cc1,/,-9,-3,14,-2
CCOc1cc(C(=O)Nc2ccc(N3CCN(S(C)(=O)=O)CC3)cc2)cc(OCC)c1OCC,9,2,11,1,5
Cc1ccc2c(c1)C(CCN)C(=O)N2Cc1ccccc1 (centres undefined),-106*,-30,-6,7,-5
O=C(Nc1ccc(O)cc1)/C(=C\C=C\c1ccccc1)NC(=O)c1ccccc1,3,5,-32*,2,4
SMILES,D3 antag,DRD3 agonist,D1 antagonist,D1 agonist,D1 potentiator
N#Cc1cccc(NC(=O)Cn2nc(Cc3ccncc3)c3ccccc3c2=O)c1,/,-10,7,1,1
Cc1ccc(S(=O)(=O)/N=C2/NC(=O)/C(=C/c3cc([N+](=O)[O-])ccc3O)S2)cc1,-5,6,34,218*,0
C=CCc1cc(F)c(S(=O)(=O)N2CCN(S(=O)(=O)c3ccc4c(c3)OCCO4)CC2)cc1F,/,/,-6,2,-1
O=C(c1ccc(F)cc1)N1CCN(C2CCC(c3ccccc3)CC2)CC1 (centres undefined),7,0,-41*,3,1
CC1/C(=N/O)C(CN(C)C)C2CC1C2(C)C (centres undefined),-69*,3,-1,7,-1
COc1ccccc1CNc1ncnc2sccc12,6,18,-31*,31*,-8
COc1ccc(CCNC[C@H](O)c2ccc(O)cc2)cc1OC,/,3,/,/,/
O=C(/C=C/c1ccccc1Cl)c1ccccc(=O)c1O,-77*,-19,10,8,-4
COc1ccc(NC(=O)c2cc3nc(-c4ccc(C)c(C)c4)cc(C(F)(F)F)n3n2)cc1,/,-9,4,-1,8
Cc1ccnc2c1ccc1ccccc12,0,-1,-18,0,-6
CN(C)CCNc1ncnc2c1cnn2-c1ccc(Cl)cc1,-64*,-4,0,33*,/
N#CC1=C(N)SC(C(=O)c2ccccc2)C1c1cccs1 (centres undefined),13,2,-28,2,-4
CN1C(=O)C2CN(CCc3ccccc3)CNC2N(C)C1=O (centres undefined),-21,11,-35*,3,-12
O=S(=O)(NCC1CCCO1)c1cccc(C(F)(F)F)c1 (centres undefined),-17,-3,-46*,4,-4
N/C(=N\OC(=O)c1ccccc1Cl)c1cccnc1,0,2,-1,12,2
O=C(NCc1ccc(Cl)cc1)C(=O)Nc1ccc(Br)cc1,/,-2,8,1,-1
Cc1ccc(CN2CCN(CC(=O)N=Nc3c(O)[nH]c4ccccc34)CC2)cc1,-90*,-17,5,1,-3
CCCCCCCC(=O)NNC(=O)Cc1ccccc1,19,-25,-54*,2,-1
O=C(CCNS(=O)(=O)c1ccc(Cl)cc1)N1CCOCC1,4,10,-32*,2,-6
CCCCn1c(N)c(N(CC)C(=O)c2c(CC)noc2C)c(=O)[nH]c1=O,0,-3,-14,3,-7
CCOC(=O)C(C)On1c(-c2ccc(Cl)cc2)nc2ccc([N+](=O)[O-])cc21 (centres undefined),39,5,-40*,7,-10
COc1ccc(OC)c(NC(=O)Nc2ccc(Cl)cc2)c1,?,-20,-43*,0,-9
